Source: PubChem BioAssay (several laboratories)
ADAM10 inh = ADAM10 inhibition, QFRET primary screen; O14672; recombinant ADAM10, EDANS/DABCYL FRET peptide cleavage, 3 h; inhibition, % at 7 µM; 370,000 tested, 0.62% active; AID 720582;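 active means inhibition above a per-campaign cutoff equal to the mean of compounds falling between control-based bounds plus 3 SD, cut at about 20% in these data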
ADAM17 inh = inhibitors of human ADAM17; AID 720648; inhibition, % at 6.95 µM; 370,000 tested, 0.83% active; P78536; recombinant ADAM17, EDANS/DABCYL FRET peptide cleavage;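 active means inhibition above the mean of compounds lying between control limits plus 3 SD, set per campaign, cut at about 8.5% in these data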
Target sequence (P78536 215-824 limits assumed): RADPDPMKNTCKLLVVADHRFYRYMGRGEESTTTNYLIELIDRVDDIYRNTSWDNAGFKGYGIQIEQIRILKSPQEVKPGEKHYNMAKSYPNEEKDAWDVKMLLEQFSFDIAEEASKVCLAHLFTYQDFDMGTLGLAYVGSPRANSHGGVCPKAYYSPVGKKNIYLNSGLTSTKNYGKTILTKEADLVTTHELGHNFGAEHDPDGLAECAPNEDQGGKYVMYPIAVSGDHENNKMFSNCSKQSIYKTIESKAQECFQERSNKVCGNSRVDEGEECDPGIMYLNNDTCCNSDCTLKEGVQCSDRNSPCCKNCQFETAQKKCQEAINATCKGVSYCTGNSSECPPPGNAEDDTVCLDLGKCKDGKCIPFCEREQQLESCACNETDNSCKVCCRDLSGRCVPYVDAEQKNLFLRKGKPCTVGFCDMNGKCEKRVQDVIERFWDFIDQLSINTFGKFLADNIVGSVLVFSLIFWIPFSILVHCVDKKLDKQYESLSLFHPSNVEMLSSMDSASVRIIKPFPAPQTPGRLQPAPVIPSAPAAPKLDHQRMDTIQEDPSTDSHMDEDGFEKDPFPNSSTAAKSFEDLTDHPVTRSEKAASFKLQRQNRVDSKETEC
GC-A act = GC-A (human) enzyme activation; P16066; HEK293 GC-A cells, cGMP TR-FRET, EC30 ANP; 0% at EC30 ANP, 100% saturating ANP; activation, % at 10 µM; 370,000 tested, 0.14% active; AID 1671463; in the data active means activation above about 40%
NPR2 activator = GC-B (human) receptor activation. HEK293-GC-B cells, CNP EC30, cGMP TR-FRET; 0% at EC30 CNP, 100% saturating CNP. AID 1920062. 370,000 tested, 0.11% active. P20594. activation, % at 10 µM;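 active means activation at 10 µM reaching about 35% in either raw or pattern-adjusted values, limit read from the data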
KLK7 zymogen act = activates the human kallikrein-7 zymogen. P49862. purified proKLK7, EDANS-DABCYL substrate fluorescence; 100% is mature enzyme control, 0% vehicle. activation, % at 7 µM. 370,000 tested, 0.9% active. AID 652039;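 active means activation above the mean of all tested compounds plus 3 SD, computed per campaign excluding outliers beyond control limits, cut at about 13% in these data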
ADAM10 confirm = confirmation of inhibitors of human ADAM10. inhibition, % at 6.95 µM. shares compounds with ADAM10 inh. 2,100 tested, 1% active. ADAM10 QFRET peptide cleavage, EDANS fluorescence. AID 743208;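 active means inhibition above about 20% chosen separately for each screening run, limit read from the data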
ADAM17 ctr = inhibits human ADAM17 in ADAM10 exosite counter-screen. shares compounds with ADAM10 inh. ADAM17 QFRET peptide cleavage, EDANS fluorescence. inhibition, % at 6.95 µM. 2,100 tested, 0.5% active. AID 743214;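 active means mean triplicate inhibition above the solvent-only control wells' mean plus 3 SD, cut at about 12% in these data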
ADAM10 ctr = counter-screen for ADAM17 exosite inhibitors: inhibitors of human ADAM10. inhibition, % at 6.95 µM. recombinant ADAM10, EDANS/DABCYL FRET peptide cleavage, 3 h. 2,900 tested, 47% active. AID 743256. shares compounds with ADAM17 inh;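 active means mean inhibition over the triplicate runs exceeds the activity threshold set in the earlier primary screen, cut at about 20% in these data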
ADAM17 confirm = human ADAM17 inhibition, confirmation; shares compounds with ADAM17 inh; recombinant ADAM17, EDANS/DABCYL QFRET peptide cleavage; inhibition, % at 6.95 µM; 2,900 tested, 65% active;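 active means mean inhibition across replicates above the hit cutoff set in the primary screen, cut at about 8.5% in these data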
Each line names hits and unclear results; the compound was inactive in the other large screens (follow-up assays come after a bar, where shown). Shown are actives, neighbours in structure and some others; about 2.2% of the full set was active somewhere.

COc1ccc(OC)c(NP(=O)(Oc2ccc(Cl)cc2)Oc2ccc(Cl)cc2)c1	none
O=C(c1cc2c(s1)CCCCCC2)N1CCC2(CC1)OCCO2	ADAM17 inh 8.7 | ADAM10 ctr inactive | ADAM17 confirm 12
COc1ccc(NP(=O)(Oc2ccc(Cl)cc2)Oc2ccc(Cl)cc2)cc1OC	ADAM10 inh 23.4, ADAM17 inh 11.8 | ADAM10 confirm inactive | ADAM17 ctr inactive | ADAM10 ctr 41.1 | ADAM17 confirm 17.1
CCC(c1nnnn1-c1ccc(OC)cc1)N1CCC2(CC1)C(=O)NCN2c1ccccc1 (centres undefined)	none
CC1=CC(C)CC(C)OC(=O)CC(c2ccc(O)cc2)NC(=O)C(Cc2c(Br)[nH]c3ccccc23)N(C)C(=O)C(C)NC(=O)C(C)C1 (centres undefined)	ADAM10 inh 24.7, ADAM17 inh 8.9 | ADAM10 confirm inactive | ADAM17 ctr inactive | ADAM10 ctr 29.8 | ADAM17 confirm 17.9
C[C@H](NC(=O)OCc1ccccc1)C(=O)NC(Cc1ccccc1)P(=O)(Oc1ccccc1)Oc1ccccc1 (some centres undefined)	none
Cc1nc2ccccc2c(=O)n1-c1c(Cl)cccc1Cl	none
COC(=O)c1ccc(NC(=O)CSc2nc3ccc(N4C(=O)C5C6C=CC(C6)C5C4=O)cc3s2)cc1 (centres undefined)	ADAM10 inh 25.4 | ADAM10 confirm inactive | ADAM17 ctr inactive
CCN(CC)S(=O)(=O)N1CCC(C(=O)N2CCC3(CC2)OCCO3)CC1	none
COc1cc2[nH]c(C(=O)N3CCC4(CC3)OCCO4)cc2c(OC)c1OC	none
COc1ccc(S(=O)(=O)NC(CC(=O)N2CCC3(CC2)OCCO3)c2ccco2)cc1 (centres undefined)	none
Cc1cccc(N2C(=O)/C(=C/c3ccc(CN(CCC#N)S(C)(=O)=O)o3)C(=O)NC2=S)c1	ADAM17 inh 9.1 | ADAM10 ctr inactive | ADAM17 confirm inactive
COC(=O)C1=C(c2ccc(F)cc2OCc2ccccc2)C[C@@H]2CC[C@H]1N2C(=O)NCc1ccc(C)cc1	none
CSCCC(c1nnnn1C1CCCC1)N1CCC(n2c(=O)[nH]c3ccccc32)CC1 (centres undefined)	ADAM17 inh 9.2 | ADAM10 ctr inactive | ADAM17 confirm 10.7
CSCCC(c1nnnn1Cc1ccccc1)N1CCC2(CC1)C(=O)NCN2c1ccccc1 (centres undefined)	ADAM17 inh 11 | ADAM10 ctr inactive | ADAM17 confirm inactive
C[C@]12N[C@H](Cc3ccccc31)c1ccccc12	none
O=C(CCC(=O)N1CCC2(CC1)OCCO2)Nc1nnc(C2CCCCC2)s1	none
COc1ccc(-n2nnnc2C(c2cc3ccccc3o2)N2CCC(n3c(=O)[nH]c4ccccc43)CC2)cc1 (centres undefined)	ADAM17 inh 9.6 | ADAM10 ctr 28.3 | ADAM17 confirm 12.9
CC(C)c1ccc(C(c2c(O)c3ccccc3oc2=O)c2c(O)c3ccccc3oc2=O)cc1	ADAM10 inh 22.9, ADAM17 inh 9.6 | ADAM10 confirm inactive | ADAM17 ctr inactive | ADAM10 ctr 34.5 | ADAM17 confirm 23.2
CC(C)c1ccc(-n2c(O)c(C=NC(CCS(C)=O)C(=O)O)c(=O)[nH]c2=S)cc1 (centres undefined)	ADAM17 inh 9.2 | ADAM10 ctr inactive | ADAM17 confirm inactive
CSCCC(c1nnnn1C1CCCCC1)N1CCC(n2c(=O)[nH]c3ccccc32)CC1 (centres undefined)	none
O=c1[nH]c2ccccc2n1C1CCN(C(c2ccccc2OC(F)(F)F)c2nnnn2Cc2ccccc2)CC1 (centres undefined)	ADAM17 inh 11.7 | ADAM10 ctr 41.8 | ADAM17 confirm 20.3
O=C1NC(=O)C2(CCCc3ccc(N(CCCl)CCCl)cc32)N1 (centres undefined)	none
CC1CC2(C)C(=CC1=O)CCC1C3CCC(C)(O)C3(C)CC3OC312 (centres undefined)	none
CC(C)N(C(=O)CCl)c1ccccc1	none
O=C1CN(C(=O)COC(=O)Cc2ccccc2)c2ccccc2N1	none
Oc1ccc(O)c2c1C1(Cl)C(Cl)=C(Cl)C2(Cl)C1(Cl)Cl	ADAM10 inh 40.9, ADAM17 inh 14.7 | ADAM10 confirm inactive | ADAM17 ctr inactive | ADAM10 ctr 28.6 | ADAM17 confirm 13.7
CCc1sc(C(=O)N2CCC3(CC2)OCCO3)cc1Br	none
COC(=O)C1=C[C@H]([C@@H](C)[C@H](OC)c2ccccc2Br)[C@@H]2[C@H]1c1ccccc1N2C	none
COC(=O)C1=C(c2ccc(-c3ccccc3)c(F)c2)C[C@@H]2CC[C@H]1N2C(=O)NCCOc1ccccc1	ADAM10 inh 37.9, ADAM17 inh 18.1 | ADAM10 confirm inactive | ADAM17 ctr inactive | ADAM10 ctr 37.7 | ADAM17 confirm 19.1
C=CCCC1(C2=CCCCC2)C(=O)NC(=O)NC1=O	none
COc1ccc(-n2nnnc2C(CCc2ccccc2)N2CCC3(CC2)C(=O)NCN3c2ccccc2)cc1 (centres undefined)	ADAM10 inh 27.6, ADAM17 inh 11.7 | ADAM10 confirm inactive | ADAM17 ctr inactive | ADAM10 ctr 32.6 | ADAM17 confirm 18.4
CC(c1ccccc1)n1cncc1C(=O)O (centres undefined)	ADAM17 inh 9.4 | ADAM10 ctr inactive | ADAM17 confirm 11
CCN1C(=O)C(=Cc2ccc(N3CCOCC3)o2)C(=O)N(CC)C1=S	ADAM10 inh 24.6 | ADAM10 confirm inactive | ADAM17 ctr inactive
COc1ccc(OC)c(NP(=O)(Oc2ccccc2)Oc2ccccc2)c1	ADAM10 inh 32.4, ADAM17 inh 10.3 | ADAM10 confirm inactive | ADAM17 ctr inactive | ADAM10 ctr inactive | ADAM17 confirm inactive
O=C1NCN(c2ccccc2)C12CCN(C(CCc1ccccc1)c1nnnn1-c1ccc3c(c1)OCCO3)CC2 (centres undefined)	ADAM10 inh 24.7, ADAM17 inh 10.5 | ADAM10 confirm inactive | ADAM17 ctr inactive
